Test results taken from PubChem BioAssay (EPA / NIEHS).
Several values for one entry are separate records, joined by “and”; a condition that tells them apart may be missing. Equal entries are not always repeated. Records with an inconclusive call do not appear. Some compounds were tested as several samples or in several runs, with calls that do not always agree. Activity calls are given as the source filed them. How the source made its calls, unless noted: active means hit-call score of the fitted dose curve at least 0.9, where 1 is the maximum; inconclusive means response in the unintended direction; inactive means score below 0.9.

How the values were obtained:
[1] = TOX21_p53_BLA_p2_viability: Viability Assessment in the Tox21 HCT-116 p53 Agonism Beta-lactamase Assay, Phase 2 (AID 2283591);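 further: compound exposure lasted 16 h at 37 °C; actives lower the ATP signal meaning cytotoxicity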
Outline: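 HCT-116 p53-bla cells (4000/well) rested 5 h at 37C, then received compounds in DMSO (217-fold dilution) for 16 h at 37C, 5% CO2. After the CCF4 read, CellTiter-Glo was added; ATP luminescence was read after 30 min at room temperature.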

[2] = biological target: Cellular tumor antigen p53 (Homo sapiens) (UniProt P04637); test: TOX21_p53_BLA_p3_ratio: Tox21 HCT-116 p53 Agonism Beta-lactamase Assay, Ratio, Phase 3 (AID 2283596)
Outline: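 Cells were seeded at 4000/well, rested 5 h at 37C, then dosed with DMSO compound solutions (217-fold dilution) for 16 h. CCF4-AM substrate was loaded for 2 h at room temperature, and the 460/530 nm emission ratio was fitted for gain of signal versus DMSO.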

[3] = TOX21_p53_BLA_p4_viability: Viability Assessment in the Tox21 HCT-116 p53 Agonism Beta-lactamase Assay, Phase 4 (AID 2283597);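 further: hits lower the luminescence signal meaning cytotoxicity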
Outline: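 Readout: ATP luminescence (CellTiter-Glo), measured 30 min after reagent addition at RT. The reagent followed a 2 h CCF4-AM incubation, and the cells had been exposed to compound for 16 h at 37C.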

[4] = biological target: Cellular tumor antigen p53 (Homo sapiens) (UniProt P04637); test: TOX21_p53_BLA_p5_ratio: Tox21 HCT-116 p53 Agonism Beta-lactamase Assay, Ratio, Phase 5 (AID 2283599)
Outline: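 HCT-116 cells carrying a p53-inducible beta-lactamase reporter were seeded at 4000 cells/well and dosed after 5 h with compound in DMSO (217-fold dilution). After 16 h at 37C, CCF4-AM substrate was added for 2 h, and the 460/530 nm emission ratio was scored as gain-of-signal versus DMSO.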

[5] = TOX21_p53_BLA_p5_viability: Viability Assessment in the Tox21 HCT-116 p53 Agonism Beta-lactamase Assay, Phase 5 (AID 2283600)
Outline: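 Workflow: seed 4000 cells per well, wait 5 h, add compounds (DMSO, 217-fold dilution), incubate 16 h, load CCF4-AM 2 h, add CellTiter-Glo, read luminescence after 30 min.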

[6] = biological target: Cellular tumor antigen p53 (Homo sapiens) (UniProt P04637); test: TOX21_p53_BLA_p4_ratio: Tox21 HCT-116 p53 Agonism Beta-lactamase Assay, Ratio, Phase 4 (AID 2283601)
Outline: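 HCT116 cells carrying an inducible beta-lactamase reporter were plated at 4000 cells/well, rested 5 h, then exposed to compounds in DMSO (217-fold dilution) for 16 h at 37C. CCF4-AM substrate was loaded 2 h at room temperature; 460/530 nm emission ratio scored gain-of-signal versus DMSO.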

[7] = biological target: CCAAT/enhancer-binding protein beta (Homo sapiens) (UniProt P17676); test: ATG_C_EBP_CIS: Attagene CIS-FACTORIAL HepG2 Assay for human CCAAT/Enhancer Binding Protein (C/EBP) beta (AID 2282927; active means hit-call score of the fitted dose curve at least 0.9, where 1 is the maximum; inactive means score below 0.9); conditions: HepG2 Attagene cis-factorial transcription factor reporter; actives raise or lower the signal
Outline: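 Chemical-treated HepG2 cells (24 h) bearing cis-regulated reporter constructs were processed for total RNA, then reverse transcription, PCR amplification, fluorescent primer extension and fragment analysis; gain- and loss-of-signal were fitted against DMSO.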

[8] = ATG_CMV_CIS: Attagene CIS-FACTORIAL HepG2 Assay for human CMV (Internal Marker) (AID 2282928; active means hit-call score of the fitted dose curve at least 0.9, where 1 is the maximum; inactive means score below 0.9;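 further: endpoint acts as a background internal control marker rather than a target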); conditions: HepG2 CMV promoter reporter, transcription factor profiling; actives raise or lower the signal
Outline: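 24 h chemical treatment, HepG2 with transient multi-reporter transfection; RNA → oligo(dT) RT → PCR → 6-FAM extension → HpaI digest → CE fluorescence. Bidirectional fit, DMSO negative control.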

[9] = ATG_DR4_LXR_CIS: Attagene CIS-FACTORIAL HepG2 Assay for human Liver X Receptor (LXR), DR4 submotif (AID 2282929; active means hit-call score of the fitted dose curve at least 0.9, where 1 is the maximum; inactive means score below 0.9); conditions: HepG2 Attagene DR4 cis-reporter, mRNA transcription; actives raise or lower the signal
Outline: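 HepG2 cells were transiently transfected with multiple cis-regulated reporter units and dosed for 24 hours. The DR4 reporter mRNA was quantified by RT-PCR, 6-FAM labelling and capillary electrophoresis. Bidirectional fits used DMSO as baseline.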

[10] = ATG_AP_2_CIS: Attagene CIS-FACTORIAL HepG2 Assay for human Activator Protein 2 (AP-2) (AID 2282932; active means hit-call score of the fitted dose curve at least 0.9, where 1 is the maximum; inactive means score below 0.9); conditions: HepG2 AP-2 cis-reporter, Attagene transcription factor profiling; actives raise or lower the signal
Outline: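 Cells (HepG2) transfected with promoter-driven reporter constructs, treated 24 h. Total RNA reverse-transcribed, reporter cDNA PCR-amplified, FAM-labelled by primer extension, digested, resolved by capillary electrophoresis. Activity fitted both directions versus DMSO.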

[11] = ATG_BRE_CIS: Attagene CIS-FACTORIAL HepG2 Assay for human Bone Morphogenetic Protein (BMP) Response Element (BRE) (AID 2282933; active means hit-call score of the fitted dose curve at least 0.9, where 1 is the maximum; inactive means score below 0.9); conditions: HepG2 BMP response element reporter, Attagene transcription factor profiling; actives raise or lower the signal
Outline: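 HepG2 cells transiently transfected with multiplexed cis-element reporter units were dosed with chemical for 24 h. Reporter mRNA was measured by RT-PCR with fluorescent labelling, HpaI digestion and capillary electrophoresis; bidirectional fitting relative to DMSO.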

[12] = biological target: Transcription factor E2F1 (Homo sapiens) (UniProt Q01094); test: ATG_E2F_CIS: Attagene CIS-FACTORIAL HepG2 Assay for human E2F Transcription Factor 1 (AID 2282935; active means hit-call score of the fitted dose curve at least 0.9, where 1 is the maximum; inactive means score below 0.9); conditions: HepG2 Attagene cis-reporter, E2F reporter RNA transcripts; actives raise or lower the signal
Outline: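 First, HepG2 cells were transfected with reporter transcription units. Next, they were dosed for 24 h. Then RNA was isolated, converted to cDNA, PCR-amplified, FAM-labeled, HpaI-digested and analyzed by capillary electrophoresis.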

[13] = ATG_E_Box_CIS: Attagene CIS-FACTORIAL HepG2 Assay for human Enhancer Box (E-box) (AID 2282936; active means hit-call score of the fitted dose curve at least 0.9, where 1 is the maximum; inactive means score below 0.9); conditions: HepG2 E-box cis-reporter transcription, actives raise or lower the signal
Outline: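 Endogenous transcription factor activity was sensed in human HepG2 liver cells through transfected cis-promoter reporter units. After 24 h of dosing, total RNA was reverse-transcribed and reporter cDNA resolved by capillary electrophoresis.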

[14] = ATG_M_61_CIS: Attagene CIS-FACTORIAL HepG2 Assay for M61 Transcription Factor (Internal Marker) (AID 2282937; active means hit-call score of the fitted dose curve at least 0.9, where 1 is the maximum; inactive means score below 0.9); conditions: HepG2 Attagene CIS-FACTORIAL M61 internal marker reporter; actives raise or lower the signal
Outline: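 HepG2 cells transiently transfected with multiplexed cis-promoter reporter units reporting endogenous transcription factor activity, measured 24 h after dosing. Reporter mRNA quantified by RT-PCR and capillary electrophoresis; bidirectional fit against DMSO baseline.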

[15] = ATG_EGR_CIS: Attagene CIS-FACTORIAL HepG2 Assay for human Early Growth Response 1 (EGR1) (AID 2282938; active means hit-call score of the fitted dose curve at least 0.9, where 1 is the maximum; inactive means score below 0.9); conditions: HepG2 Attagene CIS-FACTORIAL EGR reporter mRNA; actives raise or lower the signal
Outline: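 HepG2 cells transiently transfected with cis-element-driven multiplexed reporter units, dosed for 24 h. EGR1-element reporter mRNA quantified by RT-PCR, 6-FAM labelling, HpaI digestion and capillary electrophoresis; bidirectional fit versus DMSO.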

[16] = ATG_M_19_CIS: Attagene CIS-FACTORIAL HepG2 Assay for M19 Transcription Factor (Internal Marker) (AID 2282939; active means hit-call score of the fitted dose curve at least 0.9, where 1 is the maximum; inactive means score below 0.9); conditions: HepG2 Attagene CIS-FACTORIAL M19 internal marker reporter; actives raise or lower the signal
Outline: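 HepG2 cells transiently transfected with cis-regulated multiple reporter transcription units were dosed for 24 h; reporter mRNA was quantified by RT-PCR, 6-FAM primer-extension labelling, HpaI digestion and capillary electrophoresis, with bidirectional fitting against DMSO baseline.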

[17] = ATG_FoxO_CIS: Attagene CIS-FACTORIAL HepG2 Assay for human Forkhead box O (FoxO) (AID 2282943; active means hit-call score of the fitted dose curve at least 0.9, where 1 is the maximum; inactive means score below 0.9); conditions: HepG2 Attagene cis-reporter, FoxO element, mRNA; actives raise or lower the signal
Outline: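 24 h chemical exposure, HepG2 with transient cis-MRTU transfection. RNA extraction, oligo(dT) RT, reporter-specific PCR, primer-extension labelling, HpaI digestion, CE fragment analysis; bidirectional fit, DMSO baseline.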

[18] = biological target: Cellular tumor antigen p53 (Homo sapiens) (UniProt P04637); test: TOX21_p53_BLA_p2_ratio: Tox21 HCT-116 p53 Agonism Beta-lactamase Assay, Ratio, Phase 2 (AID 2283592)
Outline: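 Plated HCT116 p53-bla cells (4000/well) received compound after 5 h, then 16 h at 37C/5% CO2. CCF4-AM added, 2 h RT. Ratio of 460 to 530 nm emission taken as the p53 reporter signal.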

[19] = TOX21_p53_BLA_p3_viability: Viability Assessment in the Tox21 HCT-116 p53 Agonism Beta-lactamase Assay, Phase 3 (AID 2283593);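 further: cells exposed to compound for 16 h before reading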
Outline: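 HCT-116 cells (4000/well) rested 5 h at 37C, then got DMSO compounds by pin tool (217-fold dilution) for 16 h at 37C, 5% CO2. After the bla read, CellTiter-Glo was added and luminescence read at 30 min, room temperature.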

[20] = biological target: Estrogen receptor (Homo sapiens) (UniProt P03372); test: NVS_NR_hER: NovaScreen (NVS) Nuclear Receptor Binding Assay for human Estrogen Receptor (ER) (AID 2283348)
Outline: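 Radiodetection of ligand displacement in a lysate-based, cell-free format using MCF7 extracts, read at 18 hours. Duplicate 25 uM primary testing, then concentration series for actives.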

Measured: AC50

Chain of CCAAT/enhancer-binding protein beta (Homo sapiens) (P17676 whole entry, looked up, the tested form may be a part): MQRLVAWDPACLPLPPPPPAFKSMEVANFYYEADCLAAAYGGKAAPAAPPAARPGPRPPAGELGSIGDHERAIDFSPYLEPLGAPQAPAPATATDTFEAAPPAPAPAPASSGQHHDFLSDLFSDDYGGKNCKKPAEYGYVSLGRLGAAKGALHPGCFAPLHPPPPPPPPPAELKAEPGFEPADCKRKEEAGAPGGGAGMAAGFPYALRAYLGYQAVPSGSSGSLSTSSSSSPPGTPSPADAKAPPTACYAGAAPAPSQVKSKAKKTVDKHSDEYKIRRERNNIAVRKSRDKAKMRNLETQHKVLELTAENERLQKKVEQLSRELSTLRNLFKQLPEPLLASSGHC
Chain of Transcription factor E2F1 (Homo sapiens) (Q01094 whole entry, looked up): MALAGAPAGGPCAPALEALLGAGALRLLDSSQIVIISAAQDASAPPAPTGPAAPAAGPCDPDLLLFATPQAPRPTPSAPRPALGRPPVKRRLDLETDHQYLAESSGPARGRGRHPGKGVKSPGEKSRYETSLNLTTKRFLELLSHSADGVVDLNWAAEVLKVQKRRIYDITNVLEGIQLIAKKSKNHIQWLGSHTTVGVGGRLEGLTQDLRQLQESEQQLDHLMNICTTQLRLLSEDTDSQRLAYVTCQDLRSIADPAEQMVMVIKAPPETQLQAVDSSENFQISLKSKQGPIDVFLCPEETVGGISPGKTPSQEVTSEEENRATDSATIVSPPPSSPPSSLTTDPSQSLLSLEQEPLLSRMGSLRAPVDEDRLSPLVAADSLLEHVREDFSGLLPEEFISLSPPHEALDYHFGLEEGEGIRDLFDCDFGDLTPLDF
Chain of Cellular tumor antigen p53 (Homo sapiens) (P04637 whole entry, looked up): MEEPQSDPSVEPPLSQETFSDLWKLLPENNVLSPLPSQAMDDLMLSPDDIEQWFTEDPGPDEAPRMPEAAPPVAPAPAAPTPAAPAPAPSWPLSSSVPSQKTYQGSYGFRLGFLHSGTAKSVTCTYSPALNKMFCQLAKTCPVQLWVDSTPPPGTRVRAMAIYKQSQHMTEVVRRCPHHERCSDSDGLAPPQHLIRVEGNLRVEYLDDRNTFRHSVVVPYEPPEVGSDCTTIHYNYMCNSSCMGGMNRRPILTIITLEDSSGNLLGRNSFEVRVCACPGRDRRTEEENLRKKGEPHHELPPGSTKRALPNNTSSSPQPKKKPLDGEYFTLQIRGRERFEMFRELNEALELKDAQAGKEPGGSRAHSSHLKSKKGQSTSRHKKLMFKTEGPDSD
Chain of Estrogen receptor (Homo sapiens) (P03372 whole entry, looked up): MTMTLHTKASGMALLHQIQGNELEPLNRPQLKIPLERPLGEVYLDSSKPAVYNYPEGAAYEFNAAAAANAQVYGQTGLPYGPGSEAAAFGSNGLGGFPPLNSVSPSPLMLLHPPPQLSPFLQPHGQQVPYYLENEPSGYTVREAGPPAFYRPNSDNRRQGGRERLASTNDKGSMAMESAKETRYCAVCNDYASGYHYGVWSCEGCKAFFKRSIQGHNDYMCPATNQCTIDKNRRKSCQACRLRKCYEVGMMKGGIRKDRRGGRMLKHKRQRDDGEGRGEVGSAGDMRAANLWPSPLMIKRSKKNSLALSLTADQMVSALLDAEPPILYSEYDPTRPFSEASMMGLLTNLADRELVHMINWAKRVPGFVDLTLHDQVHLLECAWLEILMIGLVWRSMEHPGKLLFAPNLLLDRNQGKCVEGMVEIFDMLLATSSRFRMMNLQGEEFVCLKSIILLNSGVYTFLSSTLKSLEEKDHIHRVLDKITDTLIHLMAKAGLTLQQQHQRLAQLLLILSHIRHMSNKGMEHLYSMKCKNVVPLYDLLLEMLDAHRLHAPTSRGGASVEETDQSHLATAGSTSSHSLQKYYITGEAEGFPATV

Cc1c(C(N)=O)cc([N+](=O)[O-])cc1[N+](=O)[O-]
inactive: [1] | [2] | [3] | [4] | [5] | [6]

CCCCCCC1CCCC(=O)O1 (stereo unspecified)
active: [13] 75.2 µM
not listed: [2] | [4] | [20]
inactive: all other assays above

CC(C)C1OCCN1CCOC(=O)NCCCCCCNC(=O)OCCN1CCOC1C(C)C (stereo unspecified)
inactive: [1] | [18] | [19] | [3] | [4] | [5] | [6]

O=[N+]([O-])c1cc[n+]([O-])cc1
inactive: [20] | [1] | [18] | [19] | [3] | [4] | [5]

CCOc1ccc2c(c1)C(C)CC(C)(C)N2 (stereo unspecified)
inactive: [7] | [8] | [9] | [10] | [11] | [12] | [13] | [14] | [15] | [16] | [17]

CC/C=C\CCCCCO
not listed: [1] | [6] | [20]
inactive: all other assays above

CCCCCCCCCCCCSC#N
inactive: [20] | [18] | [19] | [2] | [3]

CCCc1c(OCCCCc2nn[nH]n2)ccc(C(C)=O)c1O
active: [8] 135 µM | [11] 180 µM | [18] 73.1 µM and 19.2 µM | [2] 30.1 µM | [4] 26.6 µM | [6] 25.2 µM
inactive: [7] | [9] | [10] | [12] | [13] | [14] | [15] | [16] | [17] | [1] | [19] | [2] | [3] | [4] | [5] | [6]

COc1ccc(C(=O)c2ccccc2O)c(O)c1
inactive: [18] | [4] | [5] | [6]

COC(=O)CCSCCC(=O)OC
inactive: [7] | [8] | [9] | [10] | [11] | [12] | [13] | [14] | [15] | [16] | [17]

CCCCCC1CCCC(=O)O1 (stereo unspecified)
not listed: [2] | [5] | [19] | [20]
inactive: all other assays above

Cc1ccccc1S(=O)(=O)O
not listed: [4] | [18] | [20]
inactive: all other assays above

O=C1CCCCCCCCCCCCCC1
active: [9] 49.4 µM
not listed: [1] | [5] | [6] | [20]
inactive: all other assays above

CCCCNC(N)=O
not listed: [3] | [20]
inactive: all other assays above

CC1=C(/C=C/C(C)=C/C=C/C(C)=C/C(=O)Nc2ccc(O)cc2)C(C)(C)CCC1
inactive: [1] | [18] | [19] | [2]
active: [1] 44.5 µM | [18] 62.4 µM | [19] 62.5 µM | [2] 74.6 µM | [3] 53.7 µM and 35 µM | [4] 73.6 µM and 37.7 µM | [5] 43.7 µM and 37.9 µM | [6] 72.5 µM and 36.6 µM
